Data as given in PubChem BioAssay AID449762 (Southern Research Specialized Biocontainment Screening …, 2010).
Hit rate of the full screen: of about 330,000 compounds, about 1,900 (0.58%) were called active. About 4% were inconclusive and are not listed. Cut-off read from the data, not from the text of the source: inconclusive = inhibition above about 70% without an active follow-up result; inactive = below that. Only a sample is shown. Results with a measured potency or affinity are listed apart.

Test: M. tuberculosis growth inhibition, HTS (AID 449762);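 note: bacterial growth assessed after seven days of incubation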
Conditions: M. tuberculosis H37Rv growth inhibition, 7H9 media; at 25 µM; stronger effect = higher value

Structure (SMILES) | inhibition
CN1/C(=C\C(=O)c2cccnc2)C(C)(C)c2ccccc21 | 14.2% (inactive)
CN1/C(=C\C(=O)c2ccco2)C(C)(C)c2ccccc21 | 1.21% (inactive)
CCC(C)[C@H](NC(=O)Nc1ccc(S(N)(=O)=O)cc1)C(=O)OC (stereo not given in full) | 1.32% (inactive)
O=C(CCl)Nc1ccc(S(=O)(=O)NC2=NCCCCC2)cc1 | 47.6% (inactive)
Cc1cc(NC(=O)/C=C/c2ccccc2)no1 | 11.4% (inactive)
COC(=O)c1cc(/C=C/c2ccccc2)[nH]n1 | 37.7% (inactive)
O=C(c1ccc(C(F)(F)F)cc1)N1CCC(=O)N(C(COCc2ccc(Cl)cc2)Cc2ccccc2)CC1 (stereo not given) | -0.74% (inactive)
CCSc1nc2ccccc2n1CC(N)=O | -10.4% (inactive)
CC(C)(C(=O)O)c1ccc(C(O)CCCN2CCC(C(O)(c3ccccc3)c3ccccc3)CC2)cc1 (stereo not given) | 6.01% (inactive)
CC(C)(C(=O)O)c1ccc([C@H](O)CCCN2CCC(C(O)(c3ccccc3)c3ccccc3)CC2)cc1 | 6.89% (inactive)
Cc1ccc2cc(CCNC(=O)c3ccc4c(c3)OCO4)c(=O)[nH]c2c1C | -3.26% (inactive)
Cn1c(=O)n(C)c2cc(NC(=O)CCl)ccc21 | 64.7% (inactive)
Cn1ccc(NC(=O)CCl)n1 | 57.5% (inactive)
CSc1ccc(CCNS(=O)(=O)c2c(C)[nH]c(C)c2C(=O)N2CCCCC2)cc1 | -2.39% (inactive)
Cc1ccc(NC(=O)C2CCC(CNC(=O)[C@@H]3Cc4ccccc4CN3)CC2)c(C)c1 (stereo not given in full) | 7.99% (inactive)
Cn1c(O)c(/C=N/N2CCCCC2)c(=O)[nH]c1=O | -3.56% (inactive)
C=CCSC1=C(C#N)C(c2ccccc2C)CC(=O)N1 (stereo not given) | 1.95% (inactive)
COc1cc2[nH]c(=O)n(C3CCCCC3)c(=O)c2cc1OC | -2.86% (inactive)
COc1c[nH]n(-c2ccccc2)c(=O)c1=O | 2% (inactive)
O=C1C=C(c2ccc3ccccc3c2)C[C@@H](c2ccc(Cl)cc2)C1 | 19.3% (inactive)

Structure (SMILES) | inhibition
COc1ccc([C@H]2CC(=O)C=C(c3ccc4[nH]ccc4c3)C2)cc1OC | 55.7% (inactive)
O=C(Nc1ccc(F)c(F)c1)C1CCN(S(=O)(=O)c2cccc3nonc23)CC1 | -5.72% (inactive)
Cn1nc(C(=O)Nc2cc(Cl)ccc2N2CCCC2)c2ccccc2c1=O | 1.5% (inactive)
Cc1cccnc1NC(=O)COc1ccc2c(c1)CCC2 | 54.8% (inactive)
CC(=O)Nc1ccc(NC(=O)COc2ccc3c(c2)CCC3)cc1 | 1.68% (inactive)
O=C(c1ccc2snnc2c1)N1CCCCC1 | -3.95% (inactive)
Cc1ccc(N2CC(C(=O)Nc3nccs3)CC2=O)cc1Cl (stereo not given) | 10.9% (inactive)
CCc1nnc(NC(=O)C2CC(=O)N(c3ccc(C)cc3)C2)s1 (stereo not given) | 11.9% (inactive)
COC(=O)/C(C#N)=C/c1c(-c2ccccc2)nc2n1CCS2 | -12.2% (inactive)
CCNc1nc(NC(C)C)nc(NS(=O)(=O)c2ccc(N)cc2)n1 | -9.39% (inactive)
O=C(N/N=C/C=C/c1ccccc1)c1cccnc1 | -0.94% (inactive)
CC(/C=C/c1ccco1)=N\NC(=O)c1cccnc1 | -3.96% (inactive)
CC(C)(C)N1CSC(=S)N(Cc2ccccc2)C1 | 65% (inactive)
CC(C)N1CSC(=S)N(Cc2ccccc2)C1 | 64.3% (inactive)
S=C1NCN(Cc2ccco2)CN1Cc1ccco1 | 7.57% (inactive)
COCCN1CSC(=S)N(Cc2ccco2)C1 | 66.9% (inactive)
O=C(CCN1C(=O)c2ccccc2C1=O)Nc1ccc(F)cc1 | -6.8% (inactive)
CN(C)CCCN(C(=O)c1cc(-c2cccs2)nc2ccccc12)c1nc2c(F)cccc2s1 | 49.4% (inactive)
CN(C)CCCN(C(=O)c1nc2ccccc2s1)c1nc2ccc(F)cc2s1 | -11.9% (inactive)
C[C@H](CO)N1C[C@H](C)[C@@H](CN(C)C(=O)NC2CCCCC2)Oc2ccc(NC(=O)Cn3cnnn3)cc2C1=O | 4.07% (inactive)

Structure (SMILES) | inhibition
Cc1c(C)c(C)c(CN2CCCC2)c(C)c1C | 2.65% (inactive)
CNC(=O)c1ccc(NC(=O)CCc2c(C)noc2C)cc1 | -12.4% (inactive)
CC[C@@]12C(=O)N(c3cccc(F)c3)C(=O)N1[C@H](c1ccc(F)cc1)[C@@H]1C(=O)N(C3CCCCC3)C(=O)[C@@H]12 | 0.17% (inactive)
CC(=O)C1=NN(c2ccccc2)C(c2cccs2)N1c1ccccc1 (stereo not given) | -3.16% (inactive)
CC(=O)Nc1ccc(N2C(C(C)=O)=NN(c3ccccc3)C2c2cccs2)cc1 (stereo not given) | 1.3% (inactive)
CC(=O)OCC1=C(C(=O)O)N2C(=O)C(NC(=O)C(C)Cn3cc(Cl)cn3)C2SC1 (stereo not given) | -1.4% (inactive)
CCCSc1nsc(SCCC)c1C#N | -0.55% (inactive)
CN(Cc1ccccc1)C(=O)Cn1c(=O)oc2cc(S(=O)(=O)N3CCCC3)ccc21 | -1.71% (inactive)
COc1cc(C2C(C(=O)C(C)(C)C)=C(O)C(=O)N2Cc2ccccc2)ccc1O (stereo not given) | 1.41% (inactive)
COc1cccc(NC(=O)c2oc3ccc(S(=O)(=O)N4CCOCC4)cc3c2C)c1 | 58% (inactive)
Cc1ccc(NC(=O)c2oc3ccc(S(=O)(=O)N4CCOCC4)cc3c2C)cc1C | -7.43% (inactive)
O=C(O/N=C1/CCCc2occc21)c1ccccc1 | 6.31% (inactive)
CCCn1c(S(=O)(=O)O)nc2ccccc21 | 5.54% (inactive)
COc1cc2c(cc1OC)C(C)N(S(=O)(=O)c1cccs1)CC2 (stereo not given) | -12.1% (inactive)
O=C(NC1CCCC1)C(c1ccncc1)N(CCCN1CCOCC1)C(=O)c1ccc(-c2ccccc2)[nH]1 (stereo not given) | 3.89% (inactive)
O=C(NC1CCCCC1)C(c1ccc(F)cc1)N(CCN1CCOCC1)C(=O)c1ccc(-c2ccccc2)[nH]1 (stereo not given) | 42.3% (inactive)
CCC(COC(=O)Nc1ccccc1)NC(=O)OC(C)C (stereo not given) | -6.07% (inactive)
COc1cccc(Cn2cnc3c(NS(=O)(=O)c4cc(Cl)ccc4Cl)c(C)c(C)cc32)c1 | 0.44% (inactive)
Oc1ccc(Nc2nc(-c3ccc(O)cc3)cs2)cc1 | 4.52% (inactive)
NS(=O)(=O)c1ccc(Nc2nc(-c3ccc4ccccc4c3)cs2)cc1 | 1.78% (inactive)
